Sampled rows, rich in hits. Any-hit rate of the full collection: about 6.6%.
Gli-Sufu block = Gli-Sufu pathway antagonists, primary screen, luciferase luminescence, Sufu-KO-LIGHT cells, uHTS | 340,000 compounds, 0.74% hits | inhibition, % at 5 µM | AID 588413, 2011 | Sufu-KO-LIGHT fibroblasts, Gli luciferase reporter luminescence;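 active = inhibition above about 55%, limit read from the data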;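 also: 0% = DMSO-treated cells and 100% = wells with medium but no cells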
Beta apoptosis = inhibitors of cytokine-induced beta cell apoptosis, primary screen, luminescence; INS-1E cytokine-induced death, ATP luminescence, 48 h; percent of positive-control rescue, neutral wells zero; 300,000 compounds, 0.8% hits; protection from apoptosis, % (concentration not given with the values);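 active = Every replicate reaches about 75%, or at least half do and their mean reaches it too, limit read from the data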;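 also: 0% = cytokine-treated negative control wells and 100% = positive control rescue; higher means more ATP so stronger rescue from cytokine killing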
CSC inhib = cancer stem cell viability inhibitors, primary screen, luminescence; cancer stem cell-like cells viability; inhibition, % at 7.5 µM; 300,000 compounds, 1.1% hits; in the data active = inhibition above about 75%; tested in HMLE shEcad cells
MPTP inh = mitochondrial permeability transition pore inhibitors, primary screen, biochemical, isolated mouse mitochondria, absorbance. Ca2+ swelling absorbance, 30 min. inhibition, % at 10 µM. 360,000 compounds, 1.4% hits. AID 602449, 2012;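 active = inhibition of 50% or more, scaled per plate between neutral and stimulator controls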;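 also: 0% = DMSO wells given calcium and 100% = 1 mM EGTA wells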
GRIN3A LBD mod = binders of NR3A ligand-binding domain, primary screen, biophysical, differential scanning fluorimetry, uHTS. Glutamate receptor ionotropic, NMDA 3A (GRIN3A) ligand-binding domain. NR3A LBD differential scanning fluorimetry, Tm shift; 0% = protein alone, 100% = glycine-bound protein. Tm shift relative to glycine control, % at 25 µM. 340,000 compounds, 2.5% hits;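 active = melting temperature shift of at least 10% of the positive control shift, at one fixed dose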
Mdm2 MdmX PPI = inhibitors of human Mdm2-MdmX association, primary screen, cell-based, luminescence, split luciferase, SaOS-2, uHTS | Protein Mdm4 (Homo sapiens) + E3 ubiquitin-protein ligase Mdm2 (Homo sapiens), … | SaOS-2 split-luciferase Mdm2/MdmX complementation | inhibition, % at 8 µM | 330,000 compounds, 3% hits;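 active = inhibition of at least 50% at 8 µM in the primary screen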
Target sequence (O15151 whole entry, looked up): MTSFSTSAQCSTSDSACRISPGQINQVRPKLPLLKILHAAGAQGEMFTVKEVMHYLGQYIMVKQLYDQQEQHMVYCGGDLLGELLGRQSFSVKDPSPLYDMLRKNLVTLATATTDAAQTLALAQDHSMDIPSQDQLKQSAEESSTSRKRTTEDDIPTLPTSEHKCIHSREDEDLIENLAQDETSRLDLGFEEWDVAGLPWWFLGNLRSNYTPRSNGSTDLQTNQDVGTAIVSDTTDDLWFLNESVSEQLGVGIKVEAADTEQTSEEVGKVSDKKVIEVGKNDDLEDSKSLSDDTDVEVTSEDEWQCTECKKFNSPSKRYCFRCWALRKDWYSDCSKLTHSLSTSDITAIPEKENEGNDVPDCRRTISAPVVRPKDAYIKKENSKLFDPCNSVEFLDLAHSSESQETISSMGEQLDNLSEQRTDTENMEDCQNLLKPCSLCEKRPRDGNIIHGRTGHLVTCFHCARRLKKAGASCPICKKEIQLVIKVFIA
Target sequence (Q00987 whole entry, looked up): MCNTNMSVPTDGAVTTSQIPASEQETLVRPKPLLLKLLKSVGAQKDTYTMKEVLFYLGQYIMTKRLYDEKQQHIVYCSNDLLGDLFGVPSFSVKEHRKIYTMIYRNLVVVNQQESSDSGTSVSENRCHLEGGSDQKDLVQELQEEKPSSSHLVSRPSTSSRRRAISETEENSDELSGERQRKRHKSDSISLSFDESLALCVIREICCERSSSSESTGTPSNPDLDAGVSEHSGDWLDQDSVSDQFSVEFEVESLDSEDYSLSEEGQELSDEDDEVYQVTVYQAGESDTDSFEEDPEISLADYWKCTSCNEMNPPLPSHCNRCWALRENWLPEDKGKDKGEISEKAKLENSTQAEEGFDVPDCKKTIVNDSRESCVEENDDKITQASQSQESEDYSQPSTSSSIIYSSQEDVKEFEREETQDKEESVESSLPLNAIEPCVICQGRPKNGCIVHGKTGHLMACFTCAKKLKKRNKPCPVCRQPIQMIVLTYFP
* = called active by the depositor; nt = not tested or not shown; + = active, no number; ! = a repeat was not active.

SMILES | Gli-Sufu block | Beta apoptosis | CSC inhib | MPTP inh | GRIN3A LBD mod | Mdm2 MdmX PPI
COc1cccc(Nc2nc(-c3ccc(O)cc3)cs2)c1 | -34 | 7 | 117* | -2 | 23* | -72
CSC[C@@H]1NC(=S)N(c2ccc(C)cc2)C1=O | 16 | 4 | 48 | 2 | 5 | 24
COc1ccc(C(=O)N/N=C/c2ccc(OC(=O)c3cccc4ccccc34)c([N+](=O)[O-])c2)cc1 | -6 | 6 | 13 | 1 | 12* | -11
Cc1cc(C)c2sc(N(CCCN(C)C)C(=O)c3ccc(Br)s3)nc2c1 | -1 | -3 | 11 | 5 | 0 | 40
O=S(=O)(c1ccc2c(c1)CCC2)N1CCNCC1 | 3 | nt | nt | -1 | 0 | -12
C[C@@]12CCC=C[C@H]1[C@H](c1ccc(F)c(/C=C/c3ccccc3)c1)N(Cc1ccccc1)C2=O | 2 | 6 | 94* | -1 | -1 | 25
COCCNC(=S)N(CCc1c(C)[nH]c2ccc(F)cc12)Cc1cccnc1 | -6 | -2 | 10 | 1 | 13* | -7
O=C(Cc1nnc(NC(=O)c2ccccc2)s1)N/N=C/c1cccc(O)c1 | -13 | -5 | 44 | 2 | 41* | -21
Cc1cc(NC(=O)CN2C(=O)NC(CC(C)C)C2=O)ccc1Br (stereo unspecified) | -5 | -10 | 3 | 0 | 29* | 11
COc1ccc(CCC(=O)NCCS(=O)(=O)N2CCN(c3ccc(F)cc3)CC2)cc1 | 2 | -3 | 6 | -3 | -2 | 4
O=S(=O)(NCCc1ccccc1)c1ccc(F)cc1Br | -1 | nt | nt | 1 | 13* | -2
O=c1ccc2c(ccc3ncccc32)o1 | nt | nt | nt | 0 | nt | nt
Cc1ccc(-n2c(SCC(=O)N3CCCCC3)nc(O)c(Cc3ccccc3)c2=O)cc1 | 6 | -2 | 4 | -2 | 0 | 21
CC(=O)Nc1ccc(C(=O)Nc2ccc(S(=O)(=O)N3CCCCC3)cc2)cc1 | 9 | 1 | -4 | 4 | 23* | 20
CCOC(=O)c1sc(-c2ccc(Br)cc2)cc1N | -77 | -10 | 11 | 2 | 16* | -192
O=C(NCC1OCCc2ccccc21)c1ccc(NC(=O)c2cccc(Br)c2)cc1 (stereo unspecified) | 19 | 14 | -4 | 0 | 28* | 30
COc1cccc(-c2cc(N)nn2C(=O)Nc2ccc(Cl)cc2)c1 | -17 | -3 | 65 | 2 | 27* | 11
Cc1cccc(N(C(=O)c2snc(C(N)=O)c2N)C(C(=O)NCc2ccccc2)c2ccncc2)c1 (stereo unspecified) | 38 | 4 | 1 | 1 | 3 | -28
O=C(COc1ccc2c(-c3ccccc3)cc(=O)oc2c1)N[C@H](Cc1c[nH]c2ccccc12)C(=O)O | -3 | 0 | -8 | -2 | 0 | 13
COc1ccc(C(C(=O)NCC2CCCO2)N(C(=O)CNC(=O)c2ccco2)c2cc(C)ccc2C)cc1OC (stereo unspecified) | 0 | -15 | -7 | -2 | 0 | 9
Nc1ccc2nc(-c3ccccc3)[nH]c2c1 | -7 | nt | 7 | 0 | -5 | -55
COC(=O)[C@@H](Cc1c[nH]c2ccccc12)NC(=O)C1CCCN(S(=O)(=O)c2ccc(C)cc2)C1 (stereo partly specified) | -12 | -6 | 6 | -2 | 0 | 3
Oc1nc(Nc2ccc(F)cc2)sc1/C=C1\C=Nc2ccccc21 | -13 | 8 | 66 | 40 | 34* | -9
Cc1n[nH]c(=O)c2c(NC(=O)COC(=O)Cc3ccc(Cl)cc3Cl)oc(C)c12 | -4 | -1 | -2 | 0 | 1 | -7
COc1ccccc1C(=O)Nc1ccc(S(=O)(=O)Nc2cc(C)nc(C)n2)cc1 | 3 | nt | nt | -1 | 16* | 27
SMILES | Gli-Sufu block | Beta apoptosis | CSC inhib | MPTP inh | GRIN3A LBD mod | Mdm2 MdmX PPI
O=S1(=O)CC(N2CCCC2)CN1Cc1cn(Cc2cccc(C(F)(F)F)c2)nn1 (stereo unspecified) | nt | nt | nt | -2 | nt | nt
Cc1ccc(NC(=S)/C(=C(\[O-])c2ccc(Cl)s2)[n+]2cccc(CO)c2)cc1C | -6 | -7 | 37 | -2 | -4 | 2
COc1ccccc1NC(=O)CN(c1ccc(C23CC4CC(CC(C4)C2)C3)cc1)S(C)(=O)=O | 6 | 101* | 26 | 1 | -1 | 48
COc1ccccc1Nc1nc(-c2ccc([N+](=O)[O-])cc2)nc2ccccc12 | 14 | 13 | 7 | 3 | 39* | 38
CC(C)N(C)C1=CC(=O)C(N(C)C(C)C)=CC1=O | 6 | nt | nt | 0 | -1 | nt
Cc1ccc(C(=O)CSc2cnc3ccccc3n2)cc1C | -13 | -1 | nt | 10 | 0 | 48
CCN(CC)c1ccc(NC(=O)/C=C\c2ccccc2Cl)cc1 | -32 | 21 | 42 | 5 | 26* | 7
CC1=NC(C)(C)Cc2c(C)cccc21 | 3 | -2 | -10 | -2 | 0 | -19
CC1(C(=O)Nc2cccc3c2CCCC3)CCN1C(=O)c1cccc(F)c1 (stereo unspecified) | nt | nt | nt | -1 | nt | nt
CCN(C(=S)NCc1ccccc1)c1ccccc1 | -3 | -5 | -14 | 3 | 0 | -38
O=P(c1ccccc1)(c1ccccc1)C(O)c1ccc(Br)cc1 (stereo unspecified) | -2 | -8 | -4 | 0 | -3 | -2
Cc1nn(-c2ccccc2)c(N)c1N=Nc1ccccc1 | -88 | nt | 34 | 2 | -14 | nt
CCCCC[n+]1ccn(C2=C([O-])c3ccccc3C(=O)/C2=N\S(=O)(=O)c2ccc(Cl)cc2)c1 | -11 | 109* | 17 | 4 | 0 | 31
O=C(/C=C/c1ccc(Br)cc1)c1ccc(NC(=O)c2ccco2)cc1 | -13 | -3 | 48 | 1 | 24* | 34
CC(C)(C)C(=O)Nc1sc2c(c1C#N)CCC2 | -3 | 4 | 7 | 1 | -3 | 12
Cc1ccc(C(C)NC(=O)c2ccc3c(c2)OCO3)cc1C (stereo unspecified) | -7 | -4 | 2 | 2 | -1 | 31
O=C(CN1C(=O)c2ccccc2C1=O)NCC(=O)Nc1ccccc1 | -3 | nt | nt | -1 | -3 | nt
C#CCOCCOCCOCCNc1nc(N2CCN(C(=O)CCCCCCCCCCNC(=O)[C@H]([C@@H](C)CC)n3cc(CCCCN=C(N)N)nn3)CC2)nc(N2CCN(C(=O)CCCCCCCCCCNC(=O)[C@H](CCCN=C(N)N)n3cc(C[C@@H](C)CC)nn3)CC2)n1 | nt | 98* | 88* | nt | nt | -23
O=C(N/N=C/c1c[nH]c2ccccc12)c1cc(-c2ccc(-c3ccccc3)cc2)n[nH]1 | -47 | 19 | -9 | 2 | 20* | 44
CC(C)C[C@H](NC(=O)c1[nH]cnc1C(=O)Nc1ccc(CNC(=O)OC(C)(C)C)cc1)C(=O)OCc1ccccc1 | 7 | -6 | 0 | -2 | 36* | 26
CC(=O)Nc1ccc(NC(=O)C(C)OC(=O)CN(C)S(=O)(=O)c2ccc(Cl)cc2)cc1 (stereo unspecified) | 1 | -1 | -15 | -3 | 15* | 4
CC12CCC(C/C1=N\N=C1\NC(=O)/C(=C\c3ccc(Cl)cc3)S1)C2(C)C (stereo unspecified) | -7 | 6 | 122* | 13 | 8 | 27
CN(CC(O)CON=C1c2ccccc2-c2ccccc21)S(=O)(=O)c1ccc(Br)cc1 (stereo unspecified) | 6 | 8 | 98* | 0 | 5 | 16
CCCC(Oc1ccc(Br)cc1)c1nc2c3cc(OC)c(OC)cc3nc(=S)n2[nH]1 (stereo unspecified) | 2 | 35 | nt | 5 | 16* | 50
COc1ccc(CCN(Cc2nc(-c3ccccc3)no2)Cc2nc(-c3ccccc3)no2)cc1OC | -3 | -6 | -11 | 1 | 16* | 10

Source: PubChem BioAssay (several laboratories)
